Screening data: PubChem, several laboratories
Rows were chosen to be rich in hits. Some 1.5% of all compounds tested hit in one or more screens of this group.
Cardiac RTF inh: cardiac RTF calcium desensitization. P19429+P45379. IANBD-labeled cardiac RTF, Ca2+ fluorescence. inhibition, % at 7.15 µM. 340,000 compounds, 0.12% hits. AID 493244;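 active = inhibition above the mean inhibition of all tested compounds plus 3 SD, cut at about 17% in these data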;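 also: assay run at fixed EC70 calcium of 1.6 mM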
IDE cell activ: IDE (human) activation, cell-based; P14735; HEK cells, FAbeta-B cleavage, fluorescence polarization; 0% vehicle, 100% cell-free pure enzyme wells; activation, % at 5.96 µM; 340,000 compounds, 0.073% hits;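 active = activation above the mean of all tested compounds plus 3 SD, set per screening campaign, cut at about 17% in these data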
Target sequence (P14735 whole entry, looked up): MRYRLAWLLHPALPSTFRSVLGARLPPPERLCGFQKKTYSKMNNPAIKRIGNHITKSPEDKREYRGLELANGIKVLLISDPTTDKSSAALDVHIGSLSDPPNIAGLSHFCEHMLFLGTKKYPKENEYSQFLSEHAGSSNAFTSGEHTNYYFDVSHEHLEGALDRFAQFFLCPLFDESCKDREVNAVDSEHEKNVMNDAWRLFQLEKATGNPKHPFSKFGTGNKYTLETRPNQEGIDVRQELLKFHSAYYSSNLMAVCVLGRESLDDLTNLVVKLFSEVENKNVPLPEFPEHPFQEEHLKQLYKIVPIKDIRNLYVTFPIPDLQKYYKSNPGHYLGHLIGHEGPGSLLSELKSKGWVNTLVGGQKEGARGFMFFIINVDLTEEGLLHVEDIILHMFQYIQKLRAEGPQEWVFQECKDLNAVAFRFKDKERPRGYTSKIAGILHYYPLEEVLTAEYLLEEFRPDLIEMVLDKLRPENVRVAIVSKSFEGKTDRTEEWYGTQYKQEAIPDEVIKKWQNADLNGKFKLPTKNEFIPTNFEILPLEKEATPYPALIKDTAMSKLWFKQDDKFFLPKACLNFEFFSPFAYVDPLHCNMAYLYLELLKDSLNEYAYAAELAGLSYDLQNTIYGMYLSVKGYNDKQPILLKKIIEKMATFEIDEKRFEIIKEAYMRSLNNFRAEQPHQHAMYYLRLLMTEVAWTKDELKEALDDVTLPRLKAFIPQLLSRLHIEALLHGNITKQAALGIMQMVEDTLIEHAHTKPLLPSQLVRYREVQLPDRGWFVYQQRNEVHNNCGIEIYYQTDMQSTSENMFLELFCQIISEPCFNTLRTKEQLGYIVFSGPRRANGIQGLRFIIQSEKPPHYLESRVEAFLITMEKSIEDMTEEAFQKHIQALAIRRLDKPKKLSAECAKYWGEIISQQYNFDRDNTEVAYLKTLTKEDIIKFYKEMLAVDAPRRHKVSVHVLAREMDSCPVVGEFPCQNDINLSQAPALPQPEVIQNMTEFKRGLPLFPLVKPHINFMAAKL
cardiac RTF act: cardiac RTF calcium sensitization; activation, % at 7.2 µM; IANBD-labeled TnC RTF fluorescence at EC20 calcium; 0% EC20 calcium, 100% full calcium; 340,000 compounds, 0.24% hits; P19429+P45379;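 active = activation above the mean over all tested compounds plus 3 SD, cut at about 30% in these data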;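 also: rise in fluorescence read as greater calcium sensitivity of cardiac thin filaments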
CRFBP-R2 agonist: agonists of human CRF-binding protein/CRF-R2 receptor complex | activation, % at 13.2 µM | 350,000 compounds, 0.46% hits | AID 588473 | HEK293 CRF-R2/CRF-BP, calcium dye fluorescence (FLIPR); percent of saturating CRF peptide response;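 active = activation of at least 50%, plus an integration ratio under a set limit after plate pattern correction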
TPT1 inh: C. albicans TPT1 enzyme inhibition | 300,000 compounds, 0.81% hits | inhibition, % at 5 µM | recombinant caTPT1, FP RNA substrate dephosphorylation | AID 1962;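 active = inhibition above the mean of all tested compounds plus 3 SD, set per screening campaign, cut at about 24% in these data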
IDE cell inh: inhibitors of human insulin-degrading enzyme in cells; HEK cells, FAbetaB cleavage, fluorescence polarization; P14735; 320,000 compounds, 0.41% hits; AID 434962; inhibition, % at 5.59 µM;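 active = percent inhibition above the average of all tested compounds plus 3 SD, set per screening campaign, cut at about 16% in these data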;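 also: IDE supplied by intact live HEK cells; FP after avidin binding of uncleaved biotin substrate so inhibition keeps polarization high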
caTPT1 confirm: TPT1 (C. albicans) inhibition, confirmation; 2,400 compounds, 74% hits; inhibition, % at 5 µM; shares compounds with TPT1 inh; recombinant caTPT1, fluorescence polarization, RNase T1 coupled;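 active = inhibition above the primary screen limit, the mean inhibition of all tested compounds plus 3 SD, cut at about 25% in these data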
RNase T1 inh: blocks Aspergillus oryzae RNase T1, a TPT1 counter-screen. shares compounds with TPT1 inh. RNase T1 cleavage, fluorescence polarization, 1536-well. inhibition, % at 5 µM. 2,400 compounds, 83% hits;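 active = inhibition above the solvent-only control well mean plus 3 SD, limit set per screening run, cut at about 23% in these data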;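 also: inhibitors block cleavage so intact labeled substrate keeps polarization high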
Each line names hits and unclear results; the compound was inactive in the other large screens (follow-up assays come after a bar, where shown).

CC(=O)Nc1ccc(S(=O)(=O)N(C)CC(=O)NNc2c(F)c(F)cc(F)c2F)cc1	none (no result: TPT1 inh)
COC(=O)c1cc(NC(=O)c2cccc(Cl)c2)c(=O)oc1/C=C/Nc1cc(C)cc(C)c1	TPT1 inh 194.0 (no result: Cardiac RTF inh, IDE cell activ, cardiac RTF act, CRFBP-R2 agonist) | caTPT1 confirm 166.3 | RNase T1 inh 155.4
CSc1nnc(C)c(/C=C/Nc2ccc(C)cc2)n1	CRFBP-R2 agonist 105.1, TPT1 inh 156.2 | caTPT1 confirm 133.9 | RNase T1 inh 128.1
CC1=Nc2ccccc2/C1=C\c1nc(-c2ccc(F)cc2)oc1O	cardiac RTF act 84, TPT1 inh 93 | caTPT1 confirm 96 | RNase T1 inh 102
CCCCCCNC(=O)O[C@H]1C[C@H](C(=O)OC)[C@H](C(=O)OC)C2CN(S(=O)(=O)c3ccc(C)cc3)C[C@@]21O (stereo not given in full)	none (no result: Cardiac RTF inh, IDE cell activ, cardiac RTF act, TPT1 inh, IDE cell inh)
CC(=O)c1cc(NC(=O)c2ccc(C)cc2)c(=O)oc1/C=C/N(C)C	cardiac RTF act 36.1, CRFBP-R2 agonist 122.8, TPT1 inh 156.1 | caTPT1 confirm 133.6 | RNase T1 inh 135.0
O=C(NNS(=O)(=O)c1ccccc1)c1ccc(S(=O)(=O)N2CCCCC2)cc1	TPT1 inh 40 | caTPT1 confirm inactive | RNase T1 inh inactive
Nc1c(C(=O)N/N=C/c2cccnc2)oc2nc(-c3ccco3)cc(-c3ccco3)c12	TPT1 inh 44.4 (no result: Cardiac RTF inh, IDE cell activ, cardiac RTF act) | caTPT1 confirm 75.5 | RNase T1 inh 80.5
COC(=O)[C@@]1(Cc2ccccc2)[C@H]2C(=O)N(Cc3ccccc3)C(=O)[C@H]2[C@H]2CN=C(SCC3CC3)N21	none (no result: TPT1 inh, IDE cell inh)
Cc1nn(-c2ccccc2)c(C)c1/C=N/NC(=O)CSc1nnc(SCc2ccc(Cl)cc2)s1	none
CCC(C)NC(=S)N1CCN(C)CC1 (stereo not given)	none (no result: Cardiac RTF inh, IDE cell activ, cardiac RTF act)
Cc1ccc(-c2ccc(/C=N/n3cnnc3)o2)cc1Cl	TPT1 inh 62 | caTPT1 confirm inactive | RNase T1 inh inactive
CCN(CC1COc2ccccc2O1)C(=S)NC1CC2CCC1C2 (stereo not given)	none
O=C(NC(c1cccnc1)C(F)(F)F)c1cc(COc2ccc3c(c2)CCCC3)on1 (stereo not given)	none
COCCN(C(=O)c1csnn1)C(C(=O)NC1CCCC1)c1ccccc1F (stereo not given)	none
O=Cc1sc(Nc2ccccc2)nc1Cl	TPT1 inh 76 | caTPT1 confirm 74 | RNase T1 inh 86
Cc1ccccc1Nc1cccc2nonc12	TPT1 inh 37 | caTPT1 confirm 42 | RNase T1 inh 54
CC(=O)Nc1ccn(-c2ccccc2)n1	none
COC(CNC(=O)C1CCCN1C(=O)OCc1ccccc1)OC (stereo not given)	TPT1 inh 42.9 | caTPT1 confirm inactive | RNase T1 inh inactive
CC1CCCN(S(=O)(=O)c2ccc(C(=O)Nc3sc4c(c3C(N)=O)CCN(C)C4)cc2)C1 (stereo not given)	TPT1 inh 73 | caTPT1 confirm 64 | RNase T1 inh 71
CC(=O)c1ccc(-c2ccc(/C=C(/Sc3n[nH]c(C)n3)C(=O)O)o2)cc1	TPT1 inh 77.7 | caTPT1 confirm 79.1 | RNase T1 inh 91.2
CS(=O)(=O)c1ccc2c(c1)sc1nc(=O)c(/C=C3/C=CC(=O)C(O)=C3)c(N)n12	TPT1 inh 45.3 | caTPT1 confirm 98.2 | RNase T1 inh 104.0
Cc1ccc(NC(=O)C(C)SCc2nc3sc4c(c3c(=O)[nH]2)CCCC4)nc1 (stereo not given)	TPT1 inh 26.0 | caTPT1 confirm 36.9 | RNase T1 inh 44.7
CCOC(=O)c1sc2cc([N+](=O)[O-])cc(SCC(=O)OC)c2c1N	TPT1 inh 29 | caTPT1 confirm 35 | RNase T1 inh 49
CN(C)c1ccc(/C=N/OC(=O)Nc2ccccc2)cc1	none
CCN(CC)C(=O)C1=C(C)N(Cc2ccc(OC)cc2)C(=O)C(CC(=O)NCCN2CCOCC2)C1 (stereo not given)	none (no result: Cardiac RTF inh, IDE cell activ, cardiac RTF act, TPT1 inh, IDE cell inh)
CCN1CCN(c2ccc(NC(=O)c3ccco3)cc2)CC1	none
Cc1ccccc1Sc1ccc(N)cn1	none (no result: Cardiac RTF inh, IDE cell activ, cardiac RTF act)
C=CCn1c(/N=C/c2ccc(N(C)C)cc2)nc2ccccc21	TPT1 inh 26.6 | caTPT1 confirm 110.3 | RNase T1 inh 117.2
COc1ccc(N/C=C\C(=O)c2ccc(Br)cc2)cc1OC	TPT1 inh 33.6 | caTPT1 confirm 50.0 | RNase T1 inh 60.0
O=[N+]([O-])c1ccc(N2CCN(Cc3ccccc3)CC2)s1	TPT1 inh 31 | caTPT1 confirm 38 | RNase T1 inh 50
CC(=N)c1c(O)c2ccccc2oc1=O	TPT1 inh 26.8 | caTPT1 confirm inactive | RNase T1 inh inactive
CCN(CC)c1ccc(/C=N/Nc2nc3ccccc3[nH]2)c(O)c1	TPT1 inh 34 | caTPT1 confirm inactive | RNase T1 inh inactive
C/C(=N\Nc1ccc([N+](=O)[O-])cc1)c1ccc2c(c1)OCO2	TPT1 inh 57.0 | caTPT1 confirm 52.8 | RNase T1 inh 65.2
COc1ccc(/C=N\Nc2ccc([N+](=O)[O-])cc2)c(C(=O)O)c1OC	TPT1 inh 38 | caTPT1 confirm 46 | RNase T1 inh 60
COc1cc(OC)c(OC)cc1/C=N/Nc1nc2ccccc2[nH]1	none
O=C(Nc1ccc(S(=O)(=O)Nc2ncccn2)cc1)c1ccccc1Br	none
CC1CCCc2sc3ncn(N)c(=N)c3c21 (stereo not given)	TPT1 inh 61 | caTPT1 confirm inactive | RNase T1 inh 22
CCOc1cc(/C=C2\C(=O)N(c3nc(-c4ccc(Br)cc4)cs3)N=C2c2ccccc2)ccc1O	TPT1 inh 41.3 | caTPT1 confirm 99.7 | RNase T1 inh 103.7
CN1C(C(=O)Nc2cccc(O)c2)=CC(c2ccco2)=NS1(=O)=O	none
O=C1NC(=S)S/C1=C\c1ccc(SCc2ccccc2)o1	TPT1 inh 47 | caTPT1 confirm 46 | RNase T1 inh 65
COc1cc(/C=C(\C#N)c2nc3ccc(C)cc3[nH]2)c([N+](=O)[O-])cc1OC	none
O=C(NC(C(=O)c1ccccc1)c1ccccc1)c1ccccc1 (stereo not given)	none (no result: TPT1 inh, IDE cell inh)
Nc1c(C(=O)c2ccccc2)sc2snc(SCC(=O)c3ccccc3)c12	TPT1 inh 102 | caTPT1 confirm 71 | RNase T1 inh 77
CCOc1ccc(OCCCCNC(C)(C)C)cc1	none
CCn1c(C)nc2cc(C(=O)N/N=C/c3cccc(O)c3O)ccc21	none
CC1(C)Cc2c(sc3ncn(N)c(=N)c23)CO1	none
O=[N+]([O-])c1ccc(/C=N/Nc2nc(N3CCCC3)nc(N3CCCC3)n2)o1	none
O=C(O)c1ccc(N2CCCCCC2)c(N2C(=O)c3ccccc3C2=O)c1	none
NS(=O)(=O)c1ccc(NC(=O)c2ccc(-c3ccccc3)cc2)cc1	none (no result: Cardiac RTF inh, IDE cell activ, cardiac RTF act, TPT1 inh, IDE cell inh)
CN1C(=O)/C(=C/C=C2/CCCN2C)N(C)C1=S	TPT1 inh 41 | caTPT1 confirm 90 | RNase T1 inh 102
